High-throughput results deposited in PubChem BioAssay by The Scripps Research Institute Molecular Screening Center.
DAX1 inh-1: DAX1 (NR0B1) inhibitors on StAR promoter, primary screen, cell-based, luminescence, SF-1 (NR5A1), full-length DAX-1; HEK293T StAR-luciferase reporter, SF-1/DAX-1 repression relief; inhibition, % at 6.8 µM; 370,000 tested, 1.1% active;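 active means inhibition above the mean over all tested compounds plus 3 SD, cut at about 3.6% in these data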;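 further: 0% = DAX-1 cells with DMSO and 100% = cells lacking DAX-1 with DMSO; higher inhibition means more luminescence from relief of DAX-1 repression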
hcDAF-12 act: H. contortus DAF-12 nuclear receptor activators, primary screen, cell-based, luminescence, HEK293, lit1-tk-luc reporter; HEK293 hcDAF-12 lit1-tk-luc reporter; 0% DMSO, 100% Δ7-dafachronic acid; activation, % at 6.8 µM; 370,000 tested, 1.4% active;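 active means activation above the mean of all tested compounds plus 3 SD, cut at about 5.5% in these data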;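 further: 100% = response to 3 µM Δ7-dafachronic acid high control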
DAX1 inh-2: DAX1 (NR0B1) inhibitors, primary screen, cell-based, HEK293, Gal4-DAX1, luciferase luminescence; Nuclear receptor subfamily 0 group B member 1 (Homo sapiens), P51843; HEK293 Gal4-DAX1 luciferase reporter; inhibition, % at 6.75 µM; 340,000 tested, 0.99% active; AID 504766, 2011;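 active means inhibition above the mean over all tested compounds plus 3 SD, cut at about 4.2% in these data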;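 further: 0% = DAX1-transfected cells with DMSO and 100% = empty-vector control cells with DMSO; inhibition shows as a rise in luminescence from relieved DAX1 repression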
Target sequence (P51843 207-470 limits assumed): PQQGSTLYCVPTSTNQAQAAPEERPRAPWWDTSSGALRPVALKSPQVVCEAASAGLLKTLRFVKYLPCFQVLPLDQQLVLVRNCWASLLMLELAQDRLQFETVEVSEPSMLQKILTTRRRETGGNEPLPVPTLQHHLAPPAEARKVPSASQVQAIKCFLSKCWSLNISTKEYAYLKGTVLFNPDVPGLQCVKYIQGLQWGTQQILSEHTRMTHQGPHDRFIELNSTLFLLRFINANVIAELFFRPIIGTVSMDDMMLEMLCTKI
SMARCA2 activ: SMARCA2 (BRM) function activators, primary screen, cell-based, luminescence, high throughput | MG213 cells, MMTV-luciferase reporter, dexamethasone, overnight | activation, % at 9.1 µM | 370,000 tested, 1% active | AID 652017, 2013; in the data active means activation above about 7.8%;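 further: 0% = vehicle wells and 100% = reference activator wells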
hgDAF-12 ag: H. glycines DAF-12 receptor agonists, primary screen, cell-based, luminescence, HEK293, GAL4 fusion, UAS-luciferase; HEK293 GAL4-hgDAF12 UAS-luciferase reporter, agonist luminescence; normalized to butyrate control; 370,000 tested, 1.8% active; Nuclear hormone receptor DAF-12 (Heterodera glycines), GAL4 fusion; activation, % at 6.8 µM;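 active means activation above a cutoff set at the mean of all screened compounds plus 3 SD, cut at about 10% in these data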;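 further: 0% = DMSO wells and 100% = sodium butyrate wells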
ssDAF-12 act: S. stercoralis DAF-12 nuclear receptor activators, primary screen, cell-based, luminescence, HEK293, GRIP1 co-expression, lit1-tk-luc; HEK293 ssDAF-12/GRIP1 lit1-tk-luc reporter; % of 3 µM dafachronic acid response; activation, % at 6.8 µM; Nuclear hormone receptor DAF-12 (Strongyloides stercoralis); 370,000 tested, 1% active;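 active means activation above the mean over all tested compounds plus 3 SD, cut at about 0.9% in these data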;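 further: 0% = DMSO-only wells and 100% = 3 µM delta7-dafachronic acid wells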
SMARCA2 conf: SMARCA2 (BRM) function activators, confirmation, cell-based, luminescence, triplicate; shares compounds with SMARCA2 activ; MG213 cells, MMTV-luciferase with dexamethasone, overnight; MG213 cells expressing E1A, Rb sequestered; DMSO wells 0%, reference activator 100%; activation, % at 9.1 µM; 3,500 tested, 30% active;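 active means activation above its plate's cutoff, the mean activation of tested wells plus 3 SD, cut at about 7.9% in these data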
VP16 Luc act: GAL4-VP16 luciferase reporter activation, counter-screen for SMARCA2 (BRM) activator project, cell-based, pG5luc, luminescence, high throughput; 3,500 tested, 41% active; activation, % at 9.1 µM; HEK293 GAL4-VP16 pG5luc reporter; scaled: DMSO wells 0%, SAHA wells 100%; shares compounds with SMARCA2 activ;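 active means activation above the solvent-only control well mean plus 3 SD, averaged across control plates, cut at about 5.2% in these data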
Active calls of the source: *. A selection: hits, their analogues and other compounds. The true share with any hit is near 4.8%.

How did C/C(=N\NC(=O)c1cnccn1)c1ccc([N+](=O)[O-])cc1 do in these assays?
DAX1 inh-1: 0; hcDAF-12 act: 0; DAX1 inh-2: 1; SMARCA2 activ: 9.6*; hgDAF-12 ag: 4; ssDAF-12 act: -1; SMARCA2 conf: 4; VP16 Luc act: 3

What do the screens show for `CCn1cc(CN2CCCC(CNC(=O)COc3ccccc3OC)C2)c(C)n1` (centres undefined)?
DAX1 inh-1: 0; hcDAF-12 act: -1; DAX1 inh-2: 1; SMARCA2 activ: 1; hgDAF-12 ag: 2; ssDAF-12 act: -1

What do the screens show for `COC(=O)N/N=C(\C)c1ccccc1Br`?
DAX1 inh-1: 0; hcDAF-12 act: -2; DAX1 inh-2: 0; SMARCA2 activ: 8.0*; hgDAF-12 ag: 1; ssDAF-12 act: -1; SMARCA2 conf: 9.1*; VP16 Luc act: 0

Results for CCc1ccc(S(=O)(=O)NCCc2cn3ccc(C)cc3n2)s1 ?
DAX1 inh-1: 0; hcDAF-12 act: -2; DAX1 inh-2: -1; SMARCA2 activ: 1; hgDAF-12 ag: 6; ssDAF-12 act: -2

How did CCOc1ccc(S(=O)(=O)NCCC(=O)NCC(c2ccc(OC)cc2)N2CCOCC2)cc1 (centres undefined) do in these assays?
DAX1 inh-1: 1; hcDAF-12 act: 0; DAX1 inh-2: 1; SMARCA2 activ: -2; hgDAF-12 ag: -3; ssDAF-12 act: -1

What do the screens show for `Cc1ccc2c(c1)c1c(n2CC(O)CNC(C)(C)C)CCCC1` (centres undefined)?
DAX1 inh-1: 1; hcDAF-12 act: 1; DAX1 inh-2: 0; SMARCA2 activ: -2; hgDAF-12 ag: -3; ssDAF-12 act: -2

How did O=C(Nc1ccccc1F)C1(c2ccccc2)CC1(Cl)Cl (centres undefined) do in these assays?
DAX1 inh-1: 0; hcDAF-12 act: -2; DAX1 inh-2: 1; SMARCA2 activ: 9.9*; hgDAF-12 ag: 2; ssDAF-12 act: -1; SMARCA2 conf: 0; VP16 Luc act: 1

What do the screens show for `Cc1ccc(-c2nc3ccccc3nc2-c2ccccc2)cc1`?
DAX1 inh-1: 0; hcDAF-12 act: 3; DAX1 inh-2: 1; SMARCA2 activ: -1; hgDAF-12 ag: -1; ssDAF-12 act: -1

Results for NC(=O)c1ccc(N=Cc2ccc([N+](=O)[O-])s2)cc1 ?
DAX1 inh-1: 0; hcDAF-12 act: -2; DAX1 inh-2: 1; SMARCA2 activ: 8.9*; hgDAF-12 ag: -1; ssDAF-12 act: -1; SMARCA2 conf: -13; VP16 Luc act: 5

Results for COc1cccc(C2=NOC(C(=O)Nc3cccnc3Cl)C2)c1 (centres undefined) ?
DAX1 inh-1: 0; hcDAF-12 act: -1; DAX1 inh-2: 0; SMARCA2 activ: -2; hgDAF-12 ag: -1; ssDAF-12 act: -1

How did Cc1nc(CCNC(=O)CC2C(=O)NCCN2Cc2ccc(F)cc2)sc1C (centres undefined) do in these assays?
DAX1 inh-1: 0; hcDAF-12 act: -1; DAX1 inh-2: 0; SMARCA2 activ: 0; hgDAF-12 ag: 3; ssDAF-12 act: -1

How did O=C(/C=C/c1ccccc1Cl)Nc1ccc(-c2nnc3n2CCCCC3)cc1 do in these assays?
DAX1 inh-1: 1; hcDAF-12 act: 1; DAX1 inh-2: -1; SMARCA2 activ: 10*; hgDAF-12 ag: 2; ssDAF-12 act: -1; SMARCA2 conf: -4; VP16 Luc act: -1

What do the screens show for `CCCCN(C(=O)C(C)Oc1ccc(Cl)cc1)c1c(N)n(CCCC)c(=O)[nH]c1=O` (centres undefined)?
DAX1 inh-1: 2; hcDAF-12 act: 0; DAX1 inh-2: 1; SMARCA2 activ: 8.2*; hgDAF-12 ag: -2; ssDAF-12 act: -1; SMARCA2 conf: -1; VP16 Luc act: -2

How did Cc1nnc(SCC(=O)NC2CCCc3c2cnn3-c2ccccc2F)o1 (centres undefined) do in these assays?
DAX1 inh-1: 0; hcDAF-12 act: 0; DAX1 inh-2: 0; SMARCA2 activ: -1; hgDAF-12 ag: 0; ssDAF-12 act: -1

Results for COc1ccc2nc3cc(Cl)ccc3c(Nc3ccc(O)c(CN4CCN(C)CC4)c3)c2c1 ?
DAX1 inh-1: 2; hcDAF-12 act: 1; DAX1 inh-2: 4.3*; SMARCA2 activ: 20*; hgDAF-12 ag: 5; ssDAF-12 act: -1; SMARCA2 conf: 91*; VP16 Luc act: 2

How did COc1cc(/C=C/C(=O)OCC(=O)Nc2ccc(Cl)cn2)ccc1O do in these assays?
DAX1 inh-1: 1; hcDAF-12 act: 0; DAX1 inh-2: 0; SMARCA2 activ: 10*; hgDAF-12 ag: 1; ssDAF-12 act: -1; SMARCA2 conf: 4; VP16 Luc act: 1

Results for O=C(Nc1ccc(F)c(Cl)c1)C1CC2CCC1C2 (centres undefined) ?
DAX1 inh-1: 0; hcDAF-12 act: -1; DAX1 inh-2: 1; SMARCA2 activ: -2; hgDAF-12 ag: 0; ssDAF-12 act: -1

Results for Cc1ccc(-c2cc(C(=O)NCc3cnn(C)c3)c3cc(Br)ccc3n2)cc1 ?
DAX1 inh-1: 0; hcDAF-12 act: 1; DAX1 inh-2: 0; SMARCA2 activ: 12*; hgDAF-12 ag: -1; ssDAF-12 act: -1; SMARCA2 conf: 2; VP16 Luc act: 6.6*

Results for Cc1cccc(NC(=O)CCc2ccccc2)c1 ?
DAX1 inh-1: 0; hcDAF-12 act: 1; DAX1 inh-2: -1; SMARCA2 activ: 9.2*; hgDAF-12 ag: 3; ssDAF-12 act: -1; SMARCA2 conf: 5; VP16 Luc act: 2

What do the screens show for `O=C(CCc1ccccc1)Nc1ccccc1[N+](=O)[O-]`?
DAX1 inh-1: 2; hcDAF-12 act: 0; DAX1 inh-2: 3; SMARCA2 activ: 8.2*; hgDAF-12 ag: 8; ssDAF-12 act: -1; SMARCA2 conf: 15*; VP16 Luc act: 5.3*
